# SMN2 splice enh: increases expression of the SMN2 splice variant | HEK293 SMN2-luciferase splicing reporter, luminescence, 30-36 h | Potency, µM (highest dose often 46.1 µM), for inactives: at the highest dose activity change, positive = activation, hits mostly activators | 2.8% of 210,000 active; note: % of control where 0% means no effect; nearly all actives have a fitted effect of over 55% in size
#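 HEK293 cells carry an SMN2 […]–luciferase reporter in which exon 7 inclusion puts luciferase in frame. Cells were plated 10-12 h before compound addition, then incubated 30-36 h at 37C. ONE-Glo luminescence was read; sodium butyrate at 4.5 mM final served as control.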
# FLuc modulator: inhibits or activates purified firefly luciferase, miR-21 counter-screen; Potency, µM (doses to about 57.5 µM), for inactives: top-dose activity change, negative = inhibition, most hits filed as inhibitors; 6.9% of 360,000 active; P08659; purified FLuc, Km substrates, luminescence inhibition;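 note: plate controls were vehicle for no effect and reference inhibitor for full effect; nearly all actives have a fitted effect of over 55% in size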
# Target sequence (P08659 whole entry, looked up): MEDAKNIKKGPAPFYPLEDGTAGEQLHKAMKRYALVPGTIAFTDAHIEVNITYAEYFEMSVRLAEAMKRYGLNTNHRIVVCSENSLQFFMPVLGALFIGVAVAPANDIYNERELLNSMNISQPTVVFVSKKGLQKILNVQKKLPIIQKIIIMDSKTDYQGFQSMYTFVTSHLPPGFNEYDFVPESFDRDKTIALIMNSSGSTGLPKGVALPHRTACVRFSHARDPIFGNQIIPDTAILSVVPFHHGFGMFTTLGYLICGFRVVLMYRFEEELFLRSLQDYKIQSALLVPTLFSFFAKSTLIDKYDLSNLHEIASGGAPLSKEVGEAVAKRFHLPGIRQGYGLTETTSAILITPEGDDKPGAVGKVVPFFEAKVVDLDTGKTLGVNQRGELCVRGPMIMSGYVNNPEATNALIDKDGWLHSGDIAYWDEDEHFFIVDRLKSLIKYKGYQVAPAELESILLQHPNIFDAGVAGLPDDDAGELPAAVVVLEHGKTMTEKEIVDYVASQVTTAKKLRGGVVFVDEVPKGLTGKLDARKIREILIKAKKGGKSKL
#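 Purified P. pyralis luciferase, 10 nM final, with Km-level 10 uM D-luciferin and 10 uM ATP in 50 mM Tris acetate pH 7.5, 10 mM Mg acetate, 0.01% Tween-20, 0.05% BSA; 6-point qHTS titration about 60 µM downward; luminescence read.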
# ELG1 genotox: inducers of genotoxicity in HEK293T ELG1-luciferase cells; HEK293T ELG1-luciferase reporter, luminescence, 16 h; Potency, µM (doses to about 46 µM), for the others: top-dose activity change, positive = activation, hits mostly activators; 1.3% of 330,000 active; AID 504466; note: % of control where 0% means no effect; nearly all actives have a fitted effect of over 60% in size
#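 Luminescence read-out: rising ELG1-luciferase signal, reflecting elevated ELG1 protein under genetic stress, flags genotoxic compounds. Cells were treated for 16 hr at 37 °C before ONE-Glo detection.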
# NPC1 promoter act: activators of NPC1 promoter; Huh7 NPC1 promoter luciferase reporter, 24 h; Potency, µM (doses to about 9.22 µM), for inactives: top-dose activation, usual class: activators; 2.4% of 320,000 active; AID 485313; note: % of control where 0% means no effect; nearly all actives have a fitted effect of over 60% in size
#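 Luminescence from an NPC1 promoter-driven luciferase reporter in stably transfected Huh7 cells was measured after 24 h compound treatment at 37 °C, followed by 10 min ambient incubation with luciferase detection reagent.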
# Rab9 promoter act: Rab9 promoter activation | Huh7 Rab9 promoter-luciferase reporter, luminescence, 24 h | Potency, µM (titrated, usually from 9.22 µM), for the others: top-dose activation, negative = inhibition, actives largely listed as activators | 2.8% of 320,000 active; note: % of control where 0% means no effect; nearly all actives have a fitted effect of over 60% in size
#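 Measured in stably transfected Huh7 cells bearing a Rab9 promoter–luciferase construct: 24 h compound treatment at 37 °C, followed by luminescence detection.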
# ELG1 DNA repair: ELG1-dependent DNA repair inhibition | 2.3% of 330,000 active | Potency, µM (series often up to 46.1 µM), for inactives: at the highest dose activity change, negative = inhibition, usual class: inhibitors | HEK293T ELG1-luciferase reporter, luminescence, 16 h; DNA damage induced by 5-fluorouridine; note: % is set by controls: 0 for no effect and ±100 for the full control effect; nearly all actives have a fitted effect of over 55% in size
#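 Luminescence from the luciferase reporter, measured 30 min after ONE-Glo reagent at room temperature, was the read-out. Beforehand, 2,000 cells per well were exposed for 16 hr at 37 °C to 5-fluorouridine together with compound or vehicle.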
# ELG1 FLuc counter: luciferase inhibition in cell-free luciferin readout for ELG1 hits | shares compounds with ELG1 DNA repair | cell-free firefly luciferase luminescence counter-screen, ViewLux | Potency, µM (top dose mostly 46.1 µM), inactives show at the top dose activity change, negative = inhibition, usual class: inhibitors | 3% of 350 active; note: % is set by controls: 0 for no effect and ±100 for the full control effect
# ELG1 Luc conf: human ELG1 repair inhibition, luciferase-tagged ELG1 confirmation; shares compounds with ELG1 DNA repair; HEK293T ELG1-luciferase levels, luminescence; cells co-treated with 5-fluorouridine; Potency, µM (highest dose often 46.1 µM), inactives show top-dose activity change, negative = inhibition, most hits filed as inhibitors; 68% of 670 active; AID 624248; note: % is set by controls: 0 for no effect and ±100 for the full control effect; nearly all actives have a fitted effect of over 55% in size
# ELG1-Luc MMS: inhibits ELG1-dependent repair under MMS stimulation in HEK293T cells; shares compounds with ELG1 DNA repair; 53% of 670 active; HEK293T luciferase-tagged ELG1 level, MMS stimulated; Potency, µM (top dose mostly 46.1 µM), for the others: at the top dose activity change, negative = inhibition, usual class: inhibitors; AID 624249; note: % is set by controls: 0 for no effect and ±100 for the full control effect; nearly all actives have a fitted effect of over 60% in size
# ELG1 5-FU: confirmation of ELG1 repair inhibitors: viability with 5FU; cell viability with 5-FU, ELG1-dependent repair; 670 tested, under 10 active; shares compounds with ELG1 DNA repair; Potency, µM (doses to about 46.1 µM), inactives show at the top dose activity change, negative = viability loss, most hits filed as cytotoxic;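 note: ELG1-luc HEK293T cells cotreated with 5-fluorouridine at 10 µM final; viability measured 16 h after compound addition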
# ELG1 MMS cell: confirmation of ELG1 repair inhibitors: viability with MMS | Cell viability with MMS, ELG1-dependent DNA repair | Potency, µM (titrated, usually from 46.1 µM), without a hit: at the highest dose activity change, negative = viability loss, usual class: cytotoxic | shares compounds with ELG1 DNA repair | 33% of 670 active;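 note: ELG1-luc HEK293T cells co-treated with 10 µM MMS; viability read 16 h after compound addition; % is set by controls: 0 for no effect and ±100 for the full control effect; nearly all actives have a fitted effect of over 60% in size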
# ELG1 unstim viab: affects unstimulated cell viability, ELG1 hit counter-screen; shares compounds with ELG1 DNA repair; cell viability counter-screen, unstimulated, luminescence; Potency, µM (doses to about 45.9 µM), for the others: top-dose activity change, negative = loss of viability, actives largely listed as cytotoxic; 8% of 900 active;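 note: compound exposure lasted 16 hours before reading; % is set by controls: 0 for no effect and ±100 for the full control effect; nearly all actives have a fitted effect of over 55% in size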
# FLuc biochem: counter-screen for ELG1 repair inhibitors: firefly luciferase inhibition | shares compounds with ELG1 DNA repair | purified firefly luciferase, luminescence counter-screen | Potency, µM (doses to about 57.5 µM), for inactives: top-dose activity, negative = inhibition, most hits filed as inhibitors | 10% of 350 active; note: % is set by controls: 0 for no effect and ±100 for the full control effect
# An asterisk follows results filed as active; ? = inconclusive; / = not tested or not shown. Sampled rows, rich in hits. Any-hit rate of the full collection: about 9.2%. Calls come from the whole dose curve; as a rule, active = well fitted curve in the direction sought with a large enough effect; inconclusive = small, poorly fitted or top-dose-only effect, or another doubt; inactive = no such curve, though single readings can be large; an effect the other way counts as inactive or inconclusive. Potency is the fitted concentration of half-maximal effect.
SMILES,SMN2 splice enh,FLuc modulator,ELG1 genotox,NPC1 promoter act,Rab9 promoter act,ELG1 DNA repair,ELG1 Luc conf,ELG1-Luc MMS,ELG1 5-FU,ELG1 MMS cell,ELG1 unstim viab,others
CN1CCN(C(=O)c2ccc(CNS(=O)(=O)c3ccc(F)c(Cl)c3)cc2)CC1,/,-1%,-1%,-2%,-2%,11%,/,/,/,/,/,
Nc1cccc(C(=O)Nc2ccc3nc(-c4cccnc4)[nH]c3c2)c1,-2%,?,0%,-2%,0%,-3%,/,/,/,/,/,
CCCNC(=O)c1ccc(N2CCC3(CC2)CC(c2ccccc2)=NO3)c(NC(=O)c2cccc(OC)c2)c1,/,0%,-7%,-2%,-2%,4.6µM*,5µM*,?,?,3%,?,
CCn1c(C)cc(C(=O)COC(=O)c2cccnc2SC)c1C,/,/,2.3µM*,/,/,?,/,/,/,/,12%,
O=C(CSc1cn(CC(=O)N2CCCCCC2)c2ccccc12)Nc1ccccc1F,/,-16%,/,/,/,/,/,/,/,/,/,
COc1cc(-c2cc(C(F)(F)F)n3ncc(C(=O)O)c3n2)cc(OC)c1OC,10%,5%,3%,0%,2%,4.1µM*,7.1µM*,10%,?,?,12%,
CN(C)c1ccc(N=Nc2ccc(/C=C/c3ccnc4ccccc34)cc2)cc1,/,/,/,/,/,/,/,/,/,/,?,
CCN(C(=O)Cn1nc(Cc2cccnc2)c2ccccc2c1=O)c1cc(C)ccc1C,-38%,-1%,/,/,/,/,/,/,/,/,/,
CC(C)(C)N/N=C1\CC(c2ccccc2)Oc2ccccc21 (centres undefined),/,-1%,-2%,1%,-3%,18%,/,/,/,/,/,
O=C(c1cccs1)N1CCN(c2nc3ccccc3s2)CC1,/,3%,1%,?,24%,6%,/,/,/,/,/,
CCN1C(C(=O)c2ccccc2)=C(OC(=O)COc2ccccc2)c2ccccc2S1(=O)=O,-7%,-13%,/,/,/,/,/,/,/,/,/,
Nc1ccc2cccnc2c1,/,/,/,/,/,/,/,/,/,/,-9%,
Cc1ccc(NC(=O)c2ccc(OC(=O)c3ccco3)cc2)cc1,13µM*,-11%,8.2µM*,2µM*,2.8µM*,?,/,/,/,/,-1%,ELG1 FLuc counter=76%;FLuc biochem=-11%
Cc1cc(=O)oc2cc(NC(=O)c3cccc(Br)c3)ccc12,/,0%,19%,?,?,?,/,/,/,/,/,
Nc1ccc2nc(SCC(=O)N3CCN(c4ccccc4)CC3)sc2c1,/,-8%,-10%,-11%,-15%,2.6µM*,?,7.9µM*,-3%,7.1µM*,?,
COc1ccccc1-n1ccn(CC(=O)Nc2ccc(C)cc2Cl)c(=O)c1=O,/,-5%,6%,-2%,-3%,?,/,/,/,/,/,
COc1ccccc1OCCn1cc(/C=N/NC(=O)c2ccncc2)c2ccccc21,/,?,-2%,0%,1%,-27%,/,/,/,/,/,
COc1cccc(-c2nc(CS(=O)(=O)CC(=O)NCCc3ccccc3)c(C)o2)c1,/,-1%,-4%,3%,-3%,4.6µM*,?,-4%,?,-1%,-9%,
NC(=O)c1ccsc1NC(=O)COC(=O)Cc1cccc2ccccc12,-40%,?,-3%,-5%,-10%,1.6µM*,?,0.63µM*,0%,1.3µM*,?,
CN(C)CCNC(=O)CN1C(=O)CCn2nc(-c3cn(C)c4ccccc34)cc21,/,-2%,/,/,/,/,/,/,/,/,/,
COc1cccc(-c2c(C(=O)N/N=C/c3ccoc3)nnn2-c2nonc2N)c1,/,-1%,3%,-3%,1%,10%,/,/,/,/,/,
CCc1ccccc1NC(=O)N1CCc2cc(OC)c(OC)cc2C1CC(=O)OC (centres undefined),/,-13%,/,/,/,/,/,/,/,/,/,
CCSc1nc2sc3c(c2c(=O)n1-c1ccc(C)cc1)CCCC3,-5%,-12%,/,/,/,/,/,/,/,/,/,
COc1ccc(C(=O)NCCn2ccc3ccccc32)cc1,13µM*,11µM*,?,?,1.4µM*,?,/,/,/,/,/,
